Source: PubChem BioAssay
Only a selection was taken, and hits are over-represented in it overall.
YB-1 expression: YB-1 expression inhibition; U2OS, qRT-PCR YB-1 vs CDIP delta delta Cp, 16 h; hits give high values; zero = DMSO, each unit about twofold; delta delta Cp (YB-1 minus CDIP) (concentration not given with the values); 30,000 tested, 0.37% active; AID 434959;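 active means delta delta Cp rounded down to an integer at or above 3, about 3 SD of DMSO wells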;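 further: higher means less YB-1 transcript or more CDIP transcript relative to DMSO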
U2OS ROS induce: raises reactive oxygen species in U2OS cancer cells; U2OS ROS induction, H2DCF-DA fluorescence; ROS induction (% of piperlongumine), % at 10 µM; 46,000 tested, 2% active; AID 624156; in the data active means ROS induction above about 79%, passing the limit was not always enough;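 further: 0% = DMSO vehicle median and 100% = reference compound median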
NOMO-1 viab: STK33 inhibitor candidate reducing NOMO-1 cell viability | NOMO-1 AML viability, CellTiter-Glo luminescence, 72 h | inhibition, % (test concentration not listed) | 37,000 tested, 7.5% active; in the data active means inhibition above about 80%
PD-1 reverse act: activators reversing PD-1 mediated T-cell inhibition; primary human CD4 T cells, PD-L1 beads, CellTiter-Glo 96 h; activation, % (test concentration not listed); AID 2316; 29,000 tested, under 10 active; call rule not given here;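 further: 0% = median vehicle wells and 100% = positive control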
* hit, by the source's call; u = inconclusive; x = no result shown.

SMILES | YB-1 expression | U2OS ROS induce | NOMO-1 viab | PD-1 reverse act
CCOC(=O)c1cnc(-c2cccs2)nc1Nc1ccc(Cl)cc1 | x | -5 | x | x
CCOC(=O)N1CC=C2C(C1)C(c1cccc(C(F)(F)F)c1)C(C#N)=C(N)C2(C#N)C#N (configuration not stated) | -0.51 | 14 | 113* | -23
C[C@@H]1CN([C@H](C)CO)C(=O)c2cccc(NC(=O)Nc3ccccc3)c2O[C@@H]1CN(C)CC1CCCCC1 | 0.38 | -3 | 11 | 1
CC(=O)OC(CCCCc1ccc(O)c(O)c1)CCc1ccc(O)c(O)c1 (configuration not stated) | 2.3 | -7 | 35 | -2
CC1(C)C=C(c2ccc(C3=CC(C)(C)NC(C)(C)C3)s2)CC(C)(C)N1 | x | 3 | x | x
C[C@H]1CN([C@@H](C)CO)C(=O)Cc2cc(NC(=O)Nc3ccc(F)cc3)ccc2O[C@@H]1CN(C)Cc1ccc(Oc2ccccc2)cc1 | 0.47 | 12 | 107* | 1
C[C@H]1CN([C@@H](C)CO)C(=O)c2cccc(NC(=O)c3cnccn3)c2O[C@H]1CN(C)Cc1ccc(-c2ccccc2)cc1 | 0.46 | 43 | 42 | -2
C[C@H](CO)N1C[C@H](C)[C@@H](CN(C)Cc2ccccc2)Oc2c(NC(=O)c3ccc(-c4nccs4)cc3)cccc2C1=O | 0.76 | 38 | 97* | -4
C[C@@H]1CN([C@@H](C)CO)C(=O)c2cc(NC(=O)Nc3ccc(C(F)(F)F)cc3)ccc2O[C@H]1CN(C)CC1CCCCC1 | -0.028 | -16 | 118* | -6
C[C@H](CO)N1C[C@H](C)[C@@H](CN(C)Cc2ccc(Oc3ccccc3)cc2)Oc2c(NC(=O)C3CC3)cccc2C1=O | -0.089 | 84* | u | -2
C[C@H]1CN([C@@H](C)CO)C(=O)c2cccc(NC(=O)Nc3ccc4c(c3)OCO4)c2O[C@H]1CN(C)Cc1ccccc1 | 0.76 | 8 | 65 | 2
C[C@H](CO)N1C[C@H](C)[C@H](CN(C)S(=O)(=O)c2ccc(F)cc2)Oc2c(NC(=O)CCCCCC(=O)Nc3ccccc3N)cccc2C1=O | -0.19 | -6 | 95* | 0
CCOc1ccc(-c2nc(C#N)c(N(C)C)o2)cc1 | x | -3 | x | x
C[C@H](CO)N1C[C@H](C)[C@H](CN(C)Cc2ccc(C(=O)O)cc2)Oc2ccc(NS(=O)(=O)c3ccc(F)cc3)cc2CC1=O | 0.22 | -5 | -4 | x
CN1C(=O)c2ccccc2-n2c(nc3ccccc3c2=O)[C@@]12O[C@H]2c1ccccc1 | 0.57 | 11 | 104* | -3
N#Cc1c(/N=C/c2ccccc2)sc2c1CCCC2 | -0.24 | -2 | 4 | -1
C[C@H]1CN([C@@H](C)CO)C(=O)c2cc(NS(=O)(=O)c3ccccc3)ccc2O[C@@H]1CN(C)Cc1ccc(-c2ccccc2)cc1 | -0.13 | 47 | 87* | -2
CC1(C)CC(=O)c2sc3nc(-c4ccc(Cl)cc4)cn3c2C1 | x | 0 | x | x
C[C@H](CO)N1C[C@H](C)[C@H](CN(C)C(=O)Nc2ccc(C(F)(F)F)cc2)Oc2ccc(NC(=O)Nc3ccc4c(c3)OCO4)cc2C1=O | 0.36 | 103* | 54 | -2
CN(C)S(=O)(=O)c1ccc2c(c1)/C(=C/c1cc3c([nH]1)CCCC3)C(=O)N2 | -0.37 | 98* | 73 | 0
N#Cc1ccccc1NC(=O)CCSc1nc(-c2ccccc2)c2cc(Cl)ccc2n1 | x | -4 | 34 | -1
C[C@H](CO)N1C[C@H](C)[C@@H](CN(C)Cc2ccc(C(=O)Nc3ccccc3N)cc2)Oc2c(NC(=O)Nc3ccc(F)cc3)cccc2C1=O | 0.064 | 13 | 125* | -1
C[C@H](CO)N1C[C@H](C)[C@@H](CN(C)Cc2ccc(C(F)(F)F)cc2)Oc2c(NC(=O)Nc3ccc4c(c3)OCO4)cccc2C1=O | -0.37 | 92* | 105* | -3
C[C@H]1CN([C@@H](C)CO)C(=O)c2cc(NC(=O)Cc3ccccc3)ccc2O[C@H]1CN(C)Cc1ccncc1 | 0.066 | -16 | 92* | 3
C[C@@H]1CN([C@H](C)CO)C(=O)c2cc(NC(=O)Nc3ccc(C(F)(F)F)cc3)ccc2O[C@@H]1CN(C)Cc1ccc(C(=O)Nc2ccccc2N)cc1 | -0.18 | 44 | 102* | -2
SMILES | YB-1 expression | U2OS ROS induce | NOMO-1 viab | PD-1 reverse act
COC(=O)C(CC#Cc1ccc2c(c1)[C@]1(C(=O)N2)[C@H](C(=O)NC[C@H](O)c2ccccc2)[C@H]2C(=O)O[C@H](c3ccccc3)[C@H](c3ccccc3)N2[C@@H]1c1ccc(OCCO)cc1)C(=O)OC | -0.13 | 23 | x | x
C[C@H](CO)N1C[C@H](C)[C@H](CN(C)Cc2ccc3c(c2)OCO3)Oc2ccc(NC(=O)Nc3ccc(C(F)(F)F)cc3)cc2C1=O | 0.18 | -13 | 99* | 0
CCCCN1C(=O)C(O)(CC(=O)c2ccco2)c2ccccc21 (configuration not stated) | x | -2 | 119* | -1
Cc1n[nH]c(C)c1C(=O)CC1(O)C(=O)N(Cc2ccccc2)c2ccccc21 (configuration not stated) | x | -3 | 5 | 2
Cc1ccc(Nc2nnc(-c3ccc(C)c(S(=O)(=O)NCC4CCCO4)c3)c3ccccc23)cc1 (configuration not stated) | -0.32 | 216* | 119* | -1
CN(C(=O)CSc1nc(N)c2c3c(sc2n1)CSC(C)(C)C3)c1ccccc1 | x | 122* | 61 | -5
